The source made the active and inactive calls. How the source made its calls: active means hit-call score of the fitted dose curve at least 0.9, where 1 is the maximum; inactive means score below 0.9.
Columns and labels:
Settings in all cases: mRNA level, 48 h; actives raise or lower the signal
[1] = read-out: Cyclin D1 (CCND1), CCND1 (gene 595); assay: LTEA_HepaRG_CCND1: Life Technologies and Expression Analysis (LTEA) Assay for Cyclin D1 (CCND1) using HepaRG (AID 2283451);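 on AC50: differentiated human HepaRG liver cells in serum-free induction medium; TaqMan qRT-PCR transcript level normalised to ACTB GAPDH and POLR2A housekeeping genes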
Procedure, shortened: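 HepaRG plated 48 h, medium switched to serum-free induction medium, chemicals added in duplicate (top 100 uM, half-log steps, 0.5% DMSO) for 48 h, cells lysed, RNA measured by TaqMan qRT-PCR.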

[2] = read-out: catalase (CAT), CAT (gene 847); assay: LTEA_HepaRG_CAT: Life Technologies and Expression Analysis (LTEA) Assay for catalase (CAT) using HepaRG (AID 2283452)
Procedure, shortened: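 Differentiated HepaRG cells in serum-free induction medium were dosed 48 h in duplicate, eight half-log concentrations from 100 uM in 0.5% DMSO. Transcript measured by TaqMan qRT-PCR, normalised to ACTB/GAPDH/POLR2A, fitted bidirectionally against DMSO.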

[3] = read-out: flavin-containing dimethylaniline monooxygenases 3 (FMO3), FMO3 (gene 2328); assay: LTEA_HepaRG_FMO3: Life Technologies and Expression Analysis (LTEA) Assay for flavin-containing dimethylaniline monooxygenases 3 (FMO3) using HepaRG (AID 2283453);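 on AC50: differentiated human HepaRG liver cells in serum-free induction medium; FMO3 transcript by TaqMan qRT-PCR normalized to ACTB GAPDH and POLR2A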
Procedure, shortened: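 FMO3 transcript quantified by TaqMan qRT-PCR against three housekeeping genes after 48 h chemical exposure of HepaRG cells. Eight-point half-log series, top 100 uM, 0.5% DMSO vehicle; phenobarbital 1mM induction control; up- or down-regulation fitted.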

[4] = read-out: Cytochrome P450 (CYP1A1), CYP1A1 (gene 1543); assay: LTEA_HepaRG_CYP1A1: Life Technologies and Expression Analysis (LTEA) Assay for Cytochrome P450 (CYP1A1) using HepaRG (AID 2283454)
Procedure, shortened: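 HepaRG, 48 h post-plating switched to serum-free induction medium; 8-pt conc-response (top 100 uM, half-log, 0.5% DMSO), duplicates, 48 h. Lysis in RLT, TaqMan qRT-PCR for CYP1A1; gain or loss vs DMSO.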

[5] = read-out: CFLAR gene, CFLAR (gene 8837); assay: LTEA_HepaRG_CFLAR: Life Technologies and Expression Analysis (LTEA) Assay for CFLAR gene using HepaRG (AID 2283455)
Procedure, shortened: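 Gain- or loss-of-signal changes in CFLAR transcript were fitted bidirectionally relative to 0.5% DMSO. Cells (HepaRG, duplicate wells) were dosed for 48 h across eight half-log concentrations topping at 100 uM; quantitation by TaqMan qRT-PCR.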

[6] = read-out: Forkhead box O1 (FOXO1), FOXO1 (gene 2308); assay: LTEA_HepaRG_FOXO1: Life Technologies and Expression Analysis (LTEA) Assay for Forkhead box O1 (FOXO1) using HepaRG (AID 2283456)
Procedure, shortened: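 Using one lot of HepaRG hepatic cells kept in 0.5% DMSO, the team applied test chemicals in duplicate, half-log dilutions from 100 uM, for 48 h. Expression, normalised to ACTB/GAPDH/POLR2A, was compared with vehicle in either direction.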

[7] = read-out: growth arrest and DNA damage 45 (GADD45A), GADD45A (gene 1647); assay: LTEA_HepaRG_GADD45A: Life Technologies and Expression Analysis (LTEA) Assay for growth arrest and DNA damage 45 (GADD45A) using HepaRG (AID 2283458)
Procedure, shortened: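 GADD45A expression was measured by TaqMan qRT-PCR against three housekeeping genes (ACTB, GAPDH, POLR2A) after 48 h treatment of HepaRG cells. Eight-point half-log series up to 100 uM in 0.5% DMSO, run in duplicate.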

[8] = read-out: Forkhead box O3 (FOXO3), FOXO3 (gene 2309); assay: LTEA_HepaRG_FOXO3: Life Technologies and Expression Analysis (LTEA) Assay for Forkhead box O3 (FOXO3) using HepaRG (AID 2283459)
Procedure, shortened: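 Gene-expression endpoint: FOXO3 transcript level by qRT-PCR in HepaRG cultures treated 48 h with chemicals up to 100 uM (half-log, 0.5% DMSO vehicle).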

[9] = read-out: ABC Transporter (ABCB1), ABCB1 (gene 5243); assay: LTEA_HepaRG_ABCB1: Life Technologies and Expression Analysis (LTEA) Assay for ABC Transporter (ABCB1) using HepaRG (AID 2283460)
Procedure, shortened: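 Human liver HepaRG line treated 48 h with up to 100 uM compound (eight half-log points, 0.5% DMSO); ABCB1 mRNA change fitted bidirectionally against DMSO controls.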

[10] = read-out: growth arrest and DNA damage 45 (GADD45B), GADD45B (gene 4616); assay: LTEA_HepaRG_GADD45B: Life Technologies and Expression Analysis (LTEA) Assay for growth arrest and DNA damage 45 (GADD45B) using HepaRG (AID 2283461)
Procedure, shortened: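 HepaRG, ~100,000 cells/well, 48 h plating; serum-free induction medium; cpd 100 uM top, half-log x8, 0.5% DMSO, duplicate, 48 h; lysis in RLT, RNA isolation, qRT-PCR; norm ACTB/GAPDH/POLR2A; bidirectional fit vs DMSO.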

[11] = read-out: ABC Transporter (ABCC3), ABCC3 (gene 8714); assay: LTEA_HepaRG_ABCC3: Life Technologies and Expression Analysis (LTEA) Assay for ABC Transporter (ABCC3) using HepaRG (AID 2283462)
Procedure, shortened: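 Human HepaRG, 48 h dosing, 8-pt half-log series from 100 uM, 0.5% DMSO vehicle, duplicates. ABCC3 mRNA by TaqMan qRT-PCR, housekeeping-normalized; bidirectional curve fit vs DMSO.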

[12] = read-out: ABC Transporter (ABCB11), ABCB11 (gene 8647); assay: LTEA_HepaRG_ABCB11: Life Technologies and Expression Analysis (LTEA) Assay for ABC Transporter (ABCB11) using HepaRG (AID 2283463)
Procedure, shortened: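 Using HepaRG cultures held in 0.5% DMSO, chemicals were tested at half-log dilutions from 100 uM for 48 h. Induction or suppression of ABCB11 mRNA, normalized to ACTB, GAPDH and POLR2A, was fitted bidirectionally against vehicle.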

[13] = read-out: ABC Transporter (ABCC2), ABCC2 (gene 1244); assay: LTEA_HepaRG_ABCC2: Life Technologies and Expression Analysis (LTEA) Assay for ABC Transporter (ABCC2) using HepaRG (AID 2283464)
Procedure, shortened: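 HepaRG, 48 h post-plating; serum-free induction medium; cpd 8-pt, 100 uM top, half-log, 0.5% DMSO, duplicate, 48 h. Readout: ABCC2 mRNA by qRT-PCR, norm. ACTB/GAPDH/POLR2A. Bidirectional fit vs DMSO baseline.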

[14] = read-out: Broad substrate specificity ATP-binding cassette transporter ABCG2 (Homo sapiens) (UniProt Q9UNQ0); assay: LTEA_HepaRG_ABCG2: Life Technologies and Expression Analysis (LTEA) Assay for ABC Transporter (ABCG2) using HepaRG (AID 2283465)
Procedure, shortened: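 Gene expression of ABCG2 in HepaRG liver cells is quantified by qRT-PCR following 48 h exposure across an eight-point series topping at 100 uM. Values come from bidirectional fitting relative to DMSO vehicle.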

[15] = read-out: ATP-citrate lyase (ACLY), ACLY (gene 47); assay: LTEA_HepaRG_ACLY: Life Technologies and Expression Analysis (LTEA) Assay for ATP-citrate lyase (ACLY) using HepaRG (AID 2283466)
Procedure, shortened: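 ACLY expression changes in human HepaRG liver cells are quantified by qRT-PCR after 48 h exposure to test chemicals (maximum 100 uM, half-log steps). Values are fitted in both directions relative to 0.5% DMSO vehicle.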

[16] = read-out: Peroxisomal acyl-coenzyme A oxidase 1 (ACOX1) gene, ACOX1 (gene 51); assay: LTEA_HepaRG_ACOX1: Life Technologies and Expression Analysis (LTEA) Assay for Peroxisomal acyl-coenzyme A oxidase 1 (ACOX1) gene using HepaRG (AID 2283467)
Procedure, shortened: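 Human HepaRG hepatic cultures, 48 h treatment with test chemicals up to 100 uM. ACOX1 expression read by qRT-PCR relative to 0.5% DMSO vehicle.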

[17] = read-out: Alkaline Phosphatase, Placental (ALPP) gene, ALPP (gene 250); assay: LTEA_HepaRG_ALPP: Life Technologies and Expression Analysis (LTEA) Assay for Alkaline Phosphatase, Placental (ALPP) gene using HepaRG (AID 2283468);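 on AC50: differentiated human HepaRG liver cells in serum-free induction medium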
Procedure, shortened: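 HepaRG, 48 h plating then 48 h dosing, serum-free induction medium, 0.5% DMSO. 8 conc, half-log, max 100 uM, duplicates. Endpoint: ALPP transcript by qRT-PCR, housekeeping-normalized; gain or loss fitted vs DMSO.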

[18] = read-out: Bcl-2 (BAD) gene, BAD (gene 572); assay: LTEA_HepaRG_BAD: Life Technologies and Expression Analysis (LTEA) Assay for Bcl-2 (BAD) gene using HepaRG (AID 2283469)
Procedure, shortened: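 Activity values reflect up- or down-regulation of BAD mRNA in human HepaRG hepatic cells treated 48 h in serum-free medium, with eight-point half-log dosing capped at 100 uM and 0.5% DMSO vehicle.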

[19] = read-out: Bcl-2 (BAX) gene, BAX (gene 581); assay: LTEA_HepaRG_BAX: Life Technologies and Expression Analysis (LTEA) Assay for Bcl-2 (BAX) gene using HepaRG (AID 2283470)
Procedure, shortened: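 Gene expression measured by Fluidigm qRT-PCR with three housekeeping genes for normalisation. HepaRG cells, plated 48 h beforehand, treated 48 h at up to 100 uM (8-point, half-log) in 0.5% DMSO. Bidirectional fitting versus DMSO.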

Measured: AC50

Chain of Broad substrate specificity ATP-binding cassette transporter ABCG2 (Homo sapiens) (Q9UNQ0 whole entry, looked up): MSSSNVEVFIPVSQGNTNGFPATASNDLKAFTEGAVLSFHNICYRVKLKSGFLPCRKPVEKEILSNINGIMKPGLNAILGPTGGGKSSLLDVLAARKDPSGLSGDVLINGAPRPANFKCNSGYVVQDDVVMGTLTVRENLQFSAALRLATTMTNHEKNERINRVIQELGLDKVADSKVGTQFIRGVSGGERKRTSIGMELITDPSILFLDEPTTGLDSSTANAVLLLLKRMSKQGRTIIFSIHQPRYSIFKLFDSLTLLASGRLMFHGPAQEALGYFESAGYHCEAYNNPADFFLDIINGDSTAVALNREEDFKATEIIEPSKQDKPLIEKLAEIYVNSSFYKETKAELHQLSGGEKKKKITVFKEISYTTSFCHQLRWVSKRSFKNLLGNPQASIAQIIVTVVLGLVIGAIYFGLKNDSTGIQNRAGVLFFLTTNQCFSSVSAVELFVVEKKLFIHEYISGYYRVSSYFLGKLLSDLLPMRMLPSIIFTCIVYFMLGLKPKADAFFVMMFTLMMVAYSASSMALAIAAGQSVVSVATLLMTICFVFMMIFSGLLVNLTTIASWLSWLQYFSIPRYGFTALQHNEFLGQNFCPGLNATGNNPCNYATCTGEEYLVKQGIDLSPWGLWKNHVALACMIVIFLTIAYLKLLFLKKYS

O=C(O)Cc1cc(I)c(Oc2ccc(O)c(I)c2)c(I)c1
active: [1] 87.5 µM | [2] 9.92 µM | [3] 91.2 µM | [6] 50 µM | [7] 94.5 µM | [10] 50 µM | [12] 20.2 µM | [14] 73.1 µM | [16] 86 µM | [17] 76.9 µM | [19] 87.2 µM
inactive: [4] | [5] | [8] | [9] | [11] | [13] | [15] | [18]

Cc1ccc(C(C)C)cc1
active: [4] 74.9 µM
inactive: all other assays above

CCN(Cc1cccnc1)C(=O)c1cccc(Cl)c1[C@]1(C)C(=O)N(Cc2ccc(OC)cc2OC)c2ccc(Cl)cc21
active: [2] 18.4 µM | [3] 16.6 µM | [7] 18.1 µM | [8] 8.39 µM | [12] 23.6 µM | [14] 6.56 µM | [15] 16.9 µM | [16] 18.2 µM | [17] 10.1 µM | [19] 24.7 µM
inactive: [1] | [4] | [5] | [6] | [9] | [10] | [11] | [13] | [18]

O=C=NCCCCCCN=C=O
active: [4] 80.1 µM
inactive: all other assays above

O=C(OCCCCCCOC(=O)c1ccccc1)c1ccccc1
inactive: all assays above

CCCCCCCCCCCCO
inactive: all assays above

CCCC(=O)OCCC(C)C
active: [4] 68.2 µM
inactive: all other assays above

CCCCCCCCCC(=O)O
active: [4] 70.9 µM
inactive: all other assays above

CC/C(=C(/CC)c1ccc(O)cc1)c1ccc(O)cc1
active: [1] 80.3 µM | [2] 91.7 µM | [3] 92.4 µM | [5] 50 µM | [6] 74.8 µM | [8] 76.9 µM | [9] 82.2 µM | [10] 68.8 µM | [13] 78 µM | [14] 50 µM | [15] 50 µM | [16] 93.1 µM
inactive: [4] | [7] | [11] | [12] | [17] | [18] | [19]

c1ccc2n[nH]nc2c1
inactive: all assays above

O=C(O)c1ccccc1C(=O)OCc1ccccc1
active: [4] 21.4 µM
inactive: all other assays above

O=C1CCC(C2CCCCC2)CC1
active: [4] 50 µM
not listed: [2]
inactive: all other assays above

CCN(CC)C(=O)c1cc(S(=O)(=O)Cc2ccccc2)c(N2CCC(c3ccccc3)CC2)cc1N(CC)CCN(C)C
active: [2] 30.2 µM | [3] 29.4 µM | [4] 7.21 µM | [9] 35.1 µM | [11] 31 µM | [13] 30.8 µM | [15] 4.57 µM | [16] 32.7 µM | [17] 31.5 µM
inactive: all other assays above
